Results taken from PubChem BioAssay (NCATS).
Records with an inconclusive call do not appear. The source made the active and inactive calls. Unless noted, calls follow the shape of the dose curve; as a rule, active = well fitted curve in the direction sought with a large enough effect; inconclusive = small, poorly fitted or top-dose-only effect, or another doubt; inactive = no such curve, though single readings can be large; an effect the other way counts as inactive or inconclusive.

Columns and labels:
[1] = AP1 Signaling Pathway (AID 357; active = well fitted curve in either direction with a large enough effect, not every such curve was filed as active;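 also: ME-180 reporter cells stimulated with EGF at its EC50 level; % is scaled to controls: 0 for no effect and ±100 for the full control effect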)
Outline: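 Beta-lactamase reporter under AP-1 response element, ME-180 background. Stimulus: EC50 EGF. Compound exposure 5 h, 37 °C. Detection: CCF4, 2.5 h RT, 460/530 nm. Values: AC50 from titration.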

[2] = biological target: Cytochrome P450 1A2 (Homo sapiens) (UniProt P05177); test: p450-cyp1a2 (AID 410; calls by dose curve; also: potency is read from the fitted curve at half-maximal effect;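 as to activity change, negative = inhibition: -100% = full effect of reference inhibitor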)
Outline: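 Inhibition was calculated relative to 57 uM furafylline (full inhibition). The reaction used human CYP1A2 at 20nM with Luciferin-ME at its Km, 100uM, driven by an NADPH-regenerating system for 60 min at room temperature.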

[3] = NFAT Signaling Pathway (AID 444; active = well fitted curve in either direction with a large enough effect, not every such curve was filed as active;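 also: carbachol stimulus at about its EC50 of 1 µM final; % is scaled to controls: 0 for no effect and ±100 for the full control effect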); settings: Jurkat NFAT-bla M1, carbachol, beta-lactamase ratio, 5 h; at 17.2 µM (top of the series) unless noted
Outline: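 Jurkat cells with NFAT-driven β-lactamase reporter and co-expressed M1 receptor, stimulated with carbachol (final 1 uM, ~EC50), compound titration, 5 h at 37 °C. CCF4 loaded 1 h at RT; 460/530 nm ratio gave %activity and AC50.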

[4] = Stat Signaling Pathway (AID 446; active = well fitted curve in either direction with a large enough effect, not every such curve was filed as active;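 also: ME-180 cervical cancer cells given 40 pM IL-6 alongside compound; SIE-controlled beta-lactamase reporter measured as 460/530 nm FRET emission ratio; % is scaled to controls: 0 for no effect and ±100 for the full control effect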)
Outline: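 Screening format detects activators and inhibitors alike: ME-180 SIE-bla cells stimulated at 40 pM IL-6 for 5 hrs with compound, then dual-emission beta-lactamase read at 405 nm excitation.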

[5] = biological target: 3',5'-cyclic-AMP phosphodiesterase 4B (Homo sapiens) (UniProt Q07343); test: qHTS Assay for Inhibitors of PDE-IV (AID 607; active = well fitted activation curve with a large enough effect in the main read-out, with a control signal flat, not every such curve was filed as active; also: % of control where 0% means no effect)
Outline: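 The readout is membrane depolarisation from a cAMP-sensing CNG channel, detected with a potential dye at ex 535/em 590. Cells were HEK293-derived (endogenous PDE-IV) at 1000 cells/well, titrated up to 22.9 uM final.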

[6] = qHTS Assay for Lipid Storage Modulators (AID 1519; calls by dose curve); settings: Drosophila S3 cells, BODIPY lipid droplet/cell ratio, laser cytometry, cells loaded with oleic acid; for activity change, negative = inhibition: at 25.7 µM (top of the series)
Outline: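 Cells seeded at 5,000 per well were treated with compounds over a concentration series and loaded with oleic acid (400 uM, as added). Lipid droplet fluorescence (488 nm excitation, 500-530 nm channel) was read by laser-scanning cytometry and normalized to 20 uM Triacsin C.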

[7] = biological target: Ubiquitin carboxyl-terminal hydrolase 1 (Homo sapiens) (UniProt O94782); test: Inhibitors of USP1/UAF1: Pilot qHTS (AID 504865);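 also: rhodamine fluorescence freed from ubiquitin-rhodamine substrate followed over time; top concentration of the series differs between compounds; % is scaled to controls: 0 for no effect and ±100 for the full control effect; nearly all actives have a fitted effect of over 35% in size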
Outline: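 Enzyme-free wells gave the negative control, while test wells held 1nM USP1/UAF1 preincubated with compound for 15 min at room temperature. Ub-Rho at 150nM final started the reaction, and fluorescence at 480/540 nm was recorded kinetically.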

[8] = biological target: Mitogen-activated protein kinase 10 (Mus musculus) (UniProt Q61831); test: JNK3 AlphaScreen Assay (AID 530; active = well fitted curve in either direction with a large enough effect, not every such curve was filed as active;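 also: kinase came from lysate of stimulated human HepG2 cells; signal reports phosphorylation of biotinylated GST-cJun 1-79 at Ser73 with 10 µM ATP; % is scaled to controls: 0 for no effect and ±100 for the full control effect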)
Outline: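 qHTS format: compounds tested as titrations against IL-1beta/TNF-alpha-activated HepG2 lysate JNK3 with biotin-GST-cJun substrate and 10 uM ATP at room temperature. Loss of anti-phospho-cJun AlphaScreen signal indicates inhibition.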

[9] = biological target: Glucocorticoid receptor (Homo sapiens) (UniProt P04150); test: GR-GFP Redistribution (AID 450;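 active = compounds whose dose series gives a full or clear partial fitted curve of increased nuclear translocation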; also: potency is read from the fitted curve at half-maximal effect); settings: U2OS GR-GFP nuclear translocation, laser cytometry, 2 h
[10] = biological target: Glucocorticoid receptor (Homo sapiens) (UniProt P04150); test: GR-EFC Redistribution (AID 451; calls by dose curve; also: potency is read from the fitted curve at half-maximal effect); settings: CHO-K1 GR-EFC translocation, beta-gal luminescence, 2 h
Outline: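 CHO-K1 cells expressing nuclear EA and GR-ED fragments of b-gal; compounds titrated up to 46 uM final, 2 h at 37 C. GR nuclear translocation read as complemented b-gal luminescence after 1 h RT detection.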

[11] = biological target: ATP-dependent 6-phosphofructokinase (Trypanosoma brucei brucei) (UniProt O15648); test: qHTS Assay to Find Inhibitors of T. brucei phosphofructokinase: hit validation (AID 492961); also: % is scaled to controls: 0 for no effect and ±100 for the full control effect
Outline: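 Luminescence from ADP-Glo reports ADP generated as T. brucei PFK (1.25 nM) phosphorylates 0.5 mM fructose-6-phosphate using 0.1 mM ATP. Reactions ran 45 min at room temperature, pH 8.0.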

[12] = qHTS profiling for inhibitors of Plasmodium falciparum proliferation (AID 504749);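 also: 0% = DMSO vehicle and full inhibition = artemisinin control; nearly all actives have a fitted effect of over 60% in size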; settings: P. falciparum in erythrocytes, SYBR Green DNA, 72 h
Outline: (§1)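 Readout was DNA-dye fluorescence from lysed cultures, ex 485/em 535 nm. Parasitized red cells had grown 72 h with compound; data scaled between 0.29 uM artemisinin and DMSO wells and corrected using vehicle-only plates.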

C2A = test: as above; settings: P. falciparum in erythrocytes, SYBR Green DNA, 72 h; series mostly up to 12.8 µM
Outline: as §1

CP191 = test: as above; settings: P. falciparum in erythrocytes, SYBR Green DNA, 72 h; series mostly up to 12.8 µM
Outline: as §1

CP217 = test: as above; settings: P. falciparum in erythrocytes, SYBR Green DNA, 72 h; series mostly up to 12.8 µM
Outline: as §1

CP250 = test: as above; settings: P. falciparum in erythrocytes, SYBR Green DNA, 72 h; series mostly up to 12.8 µM
Outline: as §1

CP256 = test: as above; settings: P. falciparum in erythrocytes, SYBR Green DNA, 72 h; series mostly up to 12.8 µM
Outline: as §1

FAB9 = test: as above; settings: P. falciparum in erythrocytes, SYBR Green DNA, 72 h; series mostly up to 12.8 µM
Outline: as §1

JCK = test: as above; settings: P. falciparum in erythrocytes, SYBR Green DNA, 72 h; series mostly up to 12.8 µM
Outline: as §1

SC27B = test: as above; settings: P. falciparum in erythrocytes, SYBR Green DNA, 72 h; series mostly up to 12.8 µM
Outline: as §1

[13] = measured here: cell count channel max response
[14] = measured here: lipid channel max response
[15] = at 12.8 µM (top of the series), parasite line A
[16] = at 12.8 µM (top of the series), parasite line B

Sequence of Ubiquitin carboxyl-terminal hydrolase 1 (Homo sapiens) (O94782 whole entry, looked up): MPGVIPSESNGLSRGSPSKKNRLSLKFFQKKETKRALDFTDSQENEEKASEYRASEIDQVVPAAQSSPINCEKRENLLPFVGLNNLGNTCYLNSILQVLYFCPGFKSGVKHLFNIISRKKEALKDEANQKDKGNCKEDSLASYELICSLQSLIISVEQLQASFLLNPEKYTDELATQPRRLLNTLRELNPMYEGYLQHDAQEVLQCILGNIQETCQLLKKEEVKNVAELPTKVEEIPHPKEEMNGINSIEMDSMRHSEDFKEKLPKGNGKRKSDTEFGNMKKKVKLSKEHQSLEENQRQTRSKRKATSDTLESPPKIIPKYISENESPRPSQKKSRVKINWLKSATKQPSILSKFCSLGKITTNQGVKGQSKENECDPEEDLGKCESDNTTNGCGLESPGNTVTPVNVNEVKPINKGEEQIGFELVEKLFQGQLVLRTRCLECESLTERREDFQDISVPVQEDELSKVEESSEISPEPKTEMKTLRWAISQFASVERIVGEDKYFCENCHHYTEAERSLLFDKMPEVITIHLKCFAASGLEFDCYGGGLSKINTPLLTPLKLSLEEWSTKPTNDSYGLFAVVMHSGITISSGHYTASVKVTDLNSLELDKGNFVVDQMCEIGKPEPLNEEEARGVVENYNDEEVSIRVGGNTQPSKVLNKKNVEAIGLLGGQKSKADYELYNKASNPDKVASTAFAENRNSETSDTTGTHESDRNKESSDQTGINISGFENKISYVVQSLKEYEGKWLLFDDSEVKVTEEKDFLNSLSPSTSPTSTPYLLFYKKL
Sequence of Glucocorticoid receptor (Homo sapiens) (P04150 whole entry, looked up, the tested form may be a part): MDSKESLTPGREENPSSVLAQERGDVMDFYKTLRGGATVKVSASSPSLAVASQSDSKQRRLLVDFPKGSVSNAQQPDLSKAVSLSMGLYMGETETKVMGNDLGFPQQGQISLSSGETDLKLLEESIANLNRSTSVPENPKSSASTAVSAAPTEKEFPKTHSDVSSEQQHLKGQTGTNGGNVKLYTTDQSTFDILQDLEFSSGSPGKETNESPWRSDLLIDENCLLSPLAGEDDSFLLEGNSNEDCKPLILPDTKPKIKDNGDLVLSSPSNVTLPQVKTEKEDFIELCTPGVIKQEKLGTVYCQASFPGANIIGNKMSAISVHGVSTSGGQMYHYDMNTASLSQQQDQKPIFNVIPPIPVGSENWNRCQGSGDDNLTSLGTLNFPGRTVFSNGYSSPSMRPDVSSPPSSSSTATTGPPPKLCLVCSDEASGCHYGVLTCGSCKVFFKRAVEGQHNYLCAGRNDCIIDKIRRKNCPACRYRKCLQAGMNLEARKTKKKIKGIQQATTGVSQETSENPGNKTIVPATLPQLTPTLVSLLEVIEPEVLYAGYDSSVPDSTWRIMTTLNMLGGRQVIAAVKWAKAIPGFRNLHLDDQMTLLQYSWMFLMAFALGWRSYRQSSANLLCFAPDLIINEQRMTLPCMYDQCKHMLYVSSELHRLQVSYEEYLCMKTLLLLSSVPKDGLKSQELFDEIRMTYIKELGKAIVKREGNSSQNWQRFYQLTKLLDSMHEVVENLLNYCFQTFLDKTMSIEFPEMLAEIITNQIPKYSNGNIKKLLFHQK
Sequence of ATP-dependent 6-phosphofructokinase (Trypanosoma brucei brucei) (O15648 whole entry, looked up): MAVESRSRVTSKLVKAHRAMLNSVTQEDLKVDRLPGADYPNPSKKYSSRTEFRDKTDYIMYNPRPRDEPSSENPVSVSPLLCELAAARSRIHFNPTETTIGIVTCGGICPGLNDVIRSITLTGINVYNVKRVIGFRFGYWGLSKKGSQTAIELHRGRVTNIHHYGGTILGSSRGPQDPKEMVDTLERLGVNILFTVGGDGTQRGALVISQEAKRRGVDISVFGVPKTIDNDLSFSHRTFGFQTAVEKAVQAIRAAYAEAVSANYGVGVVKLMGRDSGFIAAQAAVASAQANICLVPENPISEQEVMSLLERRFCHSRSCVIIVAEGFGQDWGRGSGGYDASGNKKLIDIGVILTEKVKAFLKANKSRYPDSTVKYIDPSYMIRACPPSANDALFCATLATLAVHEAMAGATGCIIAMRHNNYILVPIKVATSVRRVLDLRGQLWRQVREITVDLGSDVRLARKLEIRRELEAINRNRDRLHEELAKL
Sequence of 3',5'-cyclic-AMP phosphodiesterase 4B (Homo sapiens) (Q07343 whole entry, looked up): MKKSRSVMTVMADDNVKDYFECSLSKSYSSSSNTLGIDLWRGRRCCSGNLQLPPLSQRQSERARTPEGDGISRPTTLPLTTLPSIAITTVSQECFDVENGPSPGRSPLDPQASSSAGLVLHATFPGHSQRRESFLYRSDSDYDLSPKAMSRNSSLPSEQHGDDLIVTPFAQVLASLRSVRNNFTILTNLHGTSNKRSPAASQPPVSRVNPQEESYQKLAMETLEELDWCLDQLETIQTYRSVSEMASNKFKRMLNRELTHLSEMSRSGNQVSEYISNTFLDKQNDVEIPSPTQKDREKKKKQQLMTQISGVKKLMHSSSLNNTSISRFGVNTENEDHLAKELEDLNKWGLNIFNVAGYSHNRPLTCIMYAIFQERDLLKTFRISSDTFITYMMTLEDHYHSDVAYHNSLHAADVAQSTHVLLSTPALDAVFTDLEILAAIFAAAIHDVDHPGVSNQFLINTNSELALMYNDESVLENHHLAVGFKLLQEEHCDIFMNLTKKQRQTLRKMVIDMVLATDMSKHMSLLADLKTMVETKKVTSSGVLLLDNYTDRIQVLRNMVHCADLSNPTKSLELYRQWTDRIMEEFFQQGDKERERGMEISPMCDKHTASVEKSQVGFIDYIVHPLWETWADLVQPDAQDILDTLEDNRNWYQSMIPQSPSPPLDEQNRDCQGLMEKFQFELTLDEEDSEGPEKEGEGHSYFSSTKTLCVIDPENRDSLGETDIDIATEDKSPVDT
Sequence of Cytochrome P450 1A2 (Homo sapiens) (P05177 whole entry, looked up): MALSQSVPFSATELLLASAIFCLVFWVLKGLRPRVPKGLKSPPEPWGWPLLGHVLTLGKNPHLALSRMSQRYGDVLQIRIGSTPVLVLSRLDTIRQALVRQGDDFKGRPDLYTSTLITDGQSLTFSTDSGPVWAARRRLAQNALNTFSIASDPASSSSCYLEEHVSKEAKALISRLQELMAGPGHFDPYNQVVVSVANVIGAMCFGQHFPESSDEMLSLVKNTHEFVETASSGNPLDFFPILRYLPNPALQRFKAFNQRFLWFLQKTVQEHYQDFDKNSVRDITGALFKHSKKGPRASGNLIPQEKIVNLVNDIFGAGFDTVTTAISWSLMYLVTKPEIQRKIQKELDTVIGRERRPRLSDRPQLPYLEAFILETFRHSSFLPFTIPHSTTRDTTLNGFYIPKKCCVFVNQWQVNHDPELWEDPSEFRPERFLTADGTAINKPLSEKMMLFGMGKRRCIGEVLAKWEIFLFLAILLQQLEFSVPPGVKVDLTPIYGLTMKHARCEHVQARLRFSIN

C[C@@H]1C[C@@H]2[C@H]3CCC4=CC(=O)C=C[C@]4(C)[C@]3(F)[C@@H](O)C[C@]2(C)[C@@]1(O)C(=O)CO
inactive: outcome [1] | Potency [2] | activity change, negative = inhibition [3] -9.85% | outcome [4] | outcome [5] | activity change, negative = inhibition [6] -3.53% | Potency [7]
2.12%: max response [6, 13]
-8.18%: max response [6, 14]

CCC(=O)OCC(=O)[C@@]1(OC(=O)CC)[C@H](C)C[C@@H]2[C@H]3CCC4=CC(=O)C=C[C@]4(C)[C@]3(Cl)[C@@H](O)C[C@@]21C
-14.6%: max response [6, 14]
-5.37%: max response [6, 13]
inactive: outcome [1] | Potency [2] | activity change, negative = inhibition [3] -10.9% | Potency [8] | outcome [5] | activity change, negative = inhibition [6] -9.54%

CN(C/C=C\c1ccccc1)Cc1cccc2ccccc12
inactive: outcome [1] | outcome [4] | Potency [9] > 20.6 µM | Potency [10] > 20.6 µM | Potency [8] | activity change, negative = inhibition [6] -0.644% | outcome [11] | Potency [7] | activity, negative = inhibition ([12]; at 28.7 µM (top of the series), parasite line A) 18.6% | activity, negative = inhibition ([12]; at 28.7 µM (top of the series), parasite line B) 9.39% | Potency (C2A) | Potency (CP191) | Potency (CP217) | Potency (CP250) | Potency (CP256) | Potency (FAB9) | Potency (JCK) | Potency (SC27B)
-24.2%: max response [6, 13]
-23.6%: max response [6, 14]
active: Potency [2] 2 µM

CO[C@]1(NC(=O)C2SC(=C(C(N)=O)C(=O)O)S2)C(=O)N2C(C(=O)O)=C(CSc3nnnn3C)CS[C@H]21 (stereo not given in full)
1.63%: max response [6, 14]
inactive: outcome [1] | Potency [2] | outcome [4] | Potency [9] > 20.6 µM | Potency [10] > 20.6 µM | Potency [8] | outcome [5] | activity change, negative = inhibition [6] 0.935% | outcome [11] | activity, negative = inhibition [12, 15] -5.23% | activity, negative = inhibition [12, 16] -0.327% | Potency (C2A) | Potency (CP191) | Potency (CP217) | Potency (CP250) | Potency (CP256) | Potency (FAB9) | Potency (JCK) | Potency (SC27B)
0.185%: max response [6, 13]

CC[C@H](Cc1c(I)cc(I)c(N)c1I)C(=O)O
-5.23%: max response [6, 13]
active: Potency [2] 12.6 µM
inactive: outcome [1] | outcome [4] | Potency [9] > 20.6 µM | Potency [10] > 20.6 µM | Potency [8] | activity change, negative = inhibition [6] 0.772% | outcome [11] | Potency [7] | activity, negative = inhibition [12, 15] 7.39% | activity, negative = inhibition [12, 16] 11.4% | Potency (C2A) | Potency (CP191) | Potency (CP217) | Potency (CP250) | Potency (CP256) | Potency (FAB9) | Potency (JCK) | Potency (SC27B)
-5.12%: max response [6, 14]

C=CCOc1ccccc1OC[C@H](O)CNC(C)C
-12.4%: max response [6, 13]
inactive: outcome [1] | activity change, negative = inhibition [3] -9.75% | Potency [9] > 20.6 µM | Potency [10] > 20.6 µM | Potency [8] | outcome [5] | activity change, negative = inhibition [6] 2.07% | outcome [11] | Potency [7] | activity, negative = inhibition [12, 15] -6.89% | activity, negative = inhibition [12, 16] -26.4% | Potency (C2A) | Potency (CP191) | Potency (CP217) | Potency (CP250) | Potency (FAB9) | Potency (JCK) | Potency (SC27B)
-9.74%: max response [6, 14]
active: Potency [2] 5.01 µM

CC(=O)OCC(=O)[C@@]1(O)[C@H](C)C[C@@H]2[C@H]3CCC4=CC(=O)C=C[C@]4(C)[C@]3(F)[C@@H](O)C[C@@]21C
inactive: outcome [1] | Potency [2] | activity change, negative = inhibition [3] -0.305% | Potency [8] | outcome [5] | activity change, negative = inhibition [6] -3.21% | outcome [11] | Potency [7] | activity, negative = inhibition [12, 15] 0.4% | activity, negative = inhibition [12, 16] -1.7% | Potency (C2A) | Potency (CP191) | Potency (CP217) | Potency (CP250) | Potency (CP256) | Potency (FAB9) | Potency (JCK) | Potency (SC27B)
-18.5%: max response [6, 14]
-15.2%: max response [6, 13]

Nc1ccccc1S(N)(=O)=O
-21.4%: max response [6, 14]
-21%: max response [6, 13]
inactive: outcome [1] | Potency [2] | activity change, negative = inhibition [3] -3.4% | Potency [9] > 20.6 µM | Potency [10] > 20.6 µM | Potency [8] | outcome [5] | activity change, negative = inhibition [6] -3% | Potency [7]

O=C(O)[C@@H](O)[C@@H](O)[C@@H](O[C@H]1O[C@@H](CO)[C@@H](O)[C@@H](O)[C@@H]1O)[C@@H](O)CO
10.3%: max response [6, 14]
12.1%: max response [6, 13]
inactive: outcome [1] | Potency [2] | outcome [4] | Potency [9] > 20.6 µM | Potency [10] > 20.6 µM | Potency [8] | outcome [5] | activity change, negative = inhibition [6] -0.529% | Potency [7]

CC(C)(CS)C(=O)N1CCC[C@H]1C(=O)O
2.97%: max response [6, 13]
4.64%: max response [6, 14]
inactive: outcome [1] | Potency [2] | outcome [4] | Potency [9] > 20.6 µM | Potency [10] > 20.6 µM | Potency [8] | activity change, negative = inhibition [6] 1% | Potency [7]

CC(C)NC[C@H]1CCc2cc(CO)c([N+](=O)[O-])cc2N1
-14.1%: max response [6, 14]
active: Potency [2] 10 µM
-10%: max response [6, 13]
inactive: outcome [1] | outcome [4] | Potency [9] > 20.6 µM | Potency [10] > 20.6 µM | Potency [8] | outcome [5] | activity change, negative = inhibition [6] -3.1% | outcome [11] | Potency [7] | activity, negative = inhibition [12, 15] 7.96% | activity, negative = inhibition [12, 16] 12.7% | Potency (C2A) | Potency (CP191) | Potency (CP217) | Potency (CP250) | Potency (CP256) | Potency (FAB9) | Potency (JCK) | Potency (SC27B)
